Assay results taken from PubChem BioAssay (EPA / NIEHS).
Active and inactive are the calls of the source. How the source made its calls: active means hit-call score of the fitted dose curve at least 0.9, where 1 is the maximum; inactive means score below 0.9.

Tests used:
Details in all cases: mRNA level, 48 h; actives raise or lower the signal
[1] = read-out: Cytochrome P450 (CYP24A1), CYP24A1 (gene 1591); assay: LTEA_HepaRG_CYP24A1: Life Technologies and Expression Analysis (LTEA) Assay for Cytochrome P450 (CYP24A1) using HepaRG (AID 2283478)
Procedure, shortened: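 qRT-PCR read-out: CYP24A1 transcript levels normalized to three housekeeping genes, bidirectional curve fits against 0.5% DMSO baseline. Human HepaRG cells treated 48 h with chemicals at eight concentrations from 100 uM in half-log steps.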

[2] = read-out: Cytochrome P450 (CYP1A2), CYP1A2 (gene 1544); assay: LTEA_HepaRG_CYP1A2: Life Technologies and Expression Analysis (LTEA) Assay for Cytochrome P450 (CYP1A2) using HepaRG (AID 2283479)
Procedure, shortened: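 HepaRG, 48 h exposure, top 100 uM, half-log 8-pt, 0.5% DMSO vehicle, duplicates. Readout: TaqMan qRT-PCR of CYP1A2 mRNA, housekeeping-normalized (ACTB/GAPDH/POLR2A). Gain/loss fit relative to DMSO baseline.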

[3] = read-out: cysteine-aspartic acid protease (CASP8), CASP8 (gene 841); assay: LTEA_HepaRG_CASP8: Life Technologies and Expression Analysis (LTEA) Assay for cysteine-aspartic acid protease (CASP8) using HepaRG (AID 2283480)
Procedure, shortened: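 qRT-PCR readout of CASP8 mRNA, normalized to three housekeeping genes, after 48 h chemical exposure of HepaRG cells; 8-point half-log series, top 100 uM, 0.5% DMSO vehicle. Bidirectional curve fitting against DMSO baseline.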

[4] = read-out: Cytochrome P450 2C19 (Homo sapiens) (UniProt P33261); assay: LTEA_HepaRG_CYP2C19: Life Technologies and Expression Analysis (LTEA) Assay for CYP2C19 using HepaRG (AID 2283482)
Procedure, shortened: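 HepaRG, 48 h chemical exposure, 8-pt half-log series from 100 uM in 0.5% DMSO, duplicates. Readout: CYP2C19 mRNA by TaqMan qRT-PCR, housekeeping-normalized. Bidirectional fit vs DMSO baseline; phenobarbital 1mM as induction control.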

CYP2C8 (gene 1558) = assay: LTEA_HepaRG_CYP2C8: Life Technologies and Expression Analysis (LTEA) Assay for CYP2C8 using HepaRG (AID 2283483)
Procedure, shortened: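 HepaRG (human liver line), 48 h chemical exposure, 8-pt half-log series from 100 uM, 0.5% DMSO vehicle. Readout: CYP2C8 transcript by qRT-PCR, housekeeping-normalized. Bidirectional fit vs DMSO baseline.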

CYP2C9 (gene 1559) = assay: LTEA_HepaRG_CYP2C9: Life Technologies and Expression Analysis (LTEA) Assay for CYP2C9 using HepaRG (AID 2283484)
Procedure, shortened: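 HepaRG, 48 h dosing, 8-pt half-log series, top 100 uM, 0.5% DMSO vehicle. Read-out: CYP2C9 transcript by TaqMan qRT-PCR, housekeeping-normalized (ACTB/GAPDH/POLR2A). Gain or loss fitted vs DMSO baseline.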

CYP2E1 (gene 1571) = assay: LTEA_HepaRG_CYP2E1: Life Technologies and Expression Analysis (LTEA) Assay for CYP2E1 using HepaRG (AID 2283485)
Procedure, shortened: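 CYP2E1 transcript was measured by TaqMan qRT-PCR in human HepaRG cultures after 48 h chemical exposure (top 100 uM, half-log steps, 0.5% DMSO vehicle). Housekeeping-gene normalization; gain or loss fitted relative to DMSO baseline.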

CYP4A11 (gene 1579) = assay: LTEA_HepaRG_CYP4A11: Life Technologies and Expression Analysis (LTEA) Assay for CYP4A11 using HepaRG (AID 2283486)
Procedure, shortened: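 CYP4A11 transcript levels were quantified by TaqMan qRT-PCR after HepaRG human liver cells were treated for 48 hours with test chemicals (top 100 uM, half-log dilutions, 0.5% DMSO). Gain or loss of signal was fitted relative to DMSO.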

[5] = read-out: Cytochrome P450 3A4 (Homo sapiens) (UniProt P08684); assay: LTEA_HepaRG_CYP3A4: Life Technologies and Expression Analysis (LTEA) Assay for CYP3A4 using HepaRG (AID 2283487)
Procedure, shortened: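 Differentiated HepaRG cells, plated 48 h, then dosed 48 h in serum-free induction medium with 0.5% DMSO, 8 half-log concentrations up to 100 uM, duplicate. CYP3A4 mRNA by qRT-PCR, normalized to ACTB/GAPDH/POLR2A; bidirectional fit versus DMSO.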

[6] = read-out: Pro-epidermal growth factor (Homo sapiens) (UniProt P01133); assay: LTEA_HepaRG_EGF: Life Technologies and Expression Analysis (LTEA) Assay for Epidermal growth factor (EGF) using HepaRG (AID 2283489)
Procedure, shortened: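 qRT-PCR readout of EGF transcript after 48 h chemical exposure of HepaRG cells; eight concentrations from 100 uM down in half-log steps, duplicate wells, 0.5% DMSO vehicle. Bidirectional curve fitting against DMSO baseline.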

[7] = read-out: Ezrin (EZR), EZR (gene 7430); assay: LTEA_HepaRG_EZR: Life Technologies and Expression Analysis (LTEA) Assay for Ezrin (EZR) using HepaRG (AID 2283491)
Procedure, shortened: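 EZR transcript levels came from Fluidigm qRT-PCR and were normalized to three housekeeping genes after 48 h chemical exposure of HepaRG cells. Dosing used an 8-point half-log series with a 100 uM top concentration in 0.5% DMSO, tested in duplicate; both directions were fitted versus vehicle.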

[8] = read-out: Cytochrome P450 3A7 (Homo sapiens) (UniProt P24462); assay: LTEA_HepaRG_CYP3A7: Life Technologies and Expression Analysis (LTEA) Assay for CYP3A7 using HepaRG (AID 2283492)
Procedure, shortened: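 CYP3A7 transcript levels were read by TaqMan qRT-PCR on Fluidigm arrays after 48 h chemical exposure of human HepaRG cells, with housekeeping-gene normalisation. Eight half-log concentrations up to 100 uM in 0.5% DMSO were tested in duplicate.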

CYP3A5 (gene 1577) = assay: LTEA_HepaRG_CYP3A5: Life Technologies and Expression Analysis (LTEA) Assay for CYP3A5 using HepaRG (AID 2283493)
Procedure, shortened: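 qRT-PCR read-out: CYP3A5 transcript in HepaRG lysates, housekeeping-normalized (ACTB/GAPDH/POLR2A), fitted bidirectionally against 0.5% DMSO baseline. Exposure 48 h, eight half-log concentrations up to 100 uM, duplicates.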

[9] = read-out: Cytochrome P450 4A22 (Homo sapiens) (UniProt Q5TCH4); assay: LTEA_HepaRG_CYP4A22: Life Technologies and Expression Analysis (LTEA) Assay for Cytochrome P450 4A22 (CYP4A22) using HepaRG (AID 2283495)
Procedure, shortened: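 HepaRG, 48 h post-plating -> serum-free induction medium; dosed 48 h, duplicate, 8 conc. (100 uM top, half-log), 0.5% DMSO. Readout: CYP4A22 mRNA by qRT-PCR, ACTB/GAPDH/POLR2A normalization; gain/loss fit relative to DMSO.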

[10] = read-out: Glutathione S-Transferase (GSTA2), GSTA2 (gene 2939); assay: LTEA_HepaRG_GSTA2: Life Technologies and Expression Analysis (LTEA) Assay for Glutathione S-Transferase (GSTA2) using HepaRG (AID 2283497)
Procedure, shortened: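 qRT-PCR readout of GSTA2 transcript, normalized to three housekeeping genes, fitted bidirectionally against 0.5% DMSO baseline. Differentiated HepaRG cells received compound for 48 h at 8 concentrations (top 100 uM, half-log steps).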

[11] = read-out: Cytochrome P450 7A1 (Homo sapiens) (UniProt P22680); assay: LTEA_HepaRG_CYP7A1: Life Technologies and Expression Analysis (LTEA) Assay for Cytochrome P450 7A1 (CYP7A1) using HepaRG (AID 2283496)
Procedure, shortened: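 Using 0.5% DMSO as vehicle and baseline, chemicals were tested in duplicate over an 8-point range from 100 uM on HepaRG cells for 48 h; qRT-PCR signals were normalised to ACTB, GAPDH and POLR2A.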

[12] = read-out: DNA damage-inducible transcript 3 (DDIT3), DDIT3 (gene 1649); assay: LTEA_HepaRG_DDIT3: Life Technologies and Expression Analysis (LTEA) Assay for DNA damage-inducible transcript 3 (DDIT3) using HepaRG (AID 2283488)
Procedure, shortened: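 qRT-PCR readout (Fluidigm TaqMan), housekeeping-normalized to ACTB, GAPDH, POLR2A. HepaRG cells, 48 h exposure, 8-point half-log series from 100 uM in 0.5% DMSO, duplicates. Gain or loss of signal fitted against DMSO baseline.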

[13] = read-out: Early growth response protein 1 (EGR1) transcription factor, EGR1 (gene 1958); assay: LTEA_HepaRG_EGR1: Life Technologies and Expression Analysis (LTEA) Assay for Early growth response protein 1 (EGR1) transcription factor using HepaRG (AID 2283490)
Procedure, shortened: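 HepaRG, 48 h exposure, 8-pt half-log series from 100 uM, 0.5% DMSO vehicle; EGR1 transcript by TaqMan qRT-PCR (Fluidigm array), housekeeping-normalized; bidirectional fit relative to DMSO baseline.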

[14] = read-out: Fatty Acid-Binding Protein 1 (FABP1), FABP1 (gene 2168); assay: LTEA_HepaRG_FABP1: Life Technologies and Expression Analysis (LTEA) Assay for Fatty Acid-Binding Protein 1 (FABP1) using HepaRG (AID 2283494)
Procedure, shortened: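 qRT-PCR readout of FABP1 transcript (normalized to three housekeeping genes) after 48 h chemical exposure of HepaRG cells; eight concentrations, half-log steps, max 100 uM, 0.5% DMSO vehicle; gain or loss fitted relative to DMSO baseline.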

Measured: AC50

Sequence of Cytochrome P450 3A4 (Homo sapiens) (P08684 whole entry, looked up): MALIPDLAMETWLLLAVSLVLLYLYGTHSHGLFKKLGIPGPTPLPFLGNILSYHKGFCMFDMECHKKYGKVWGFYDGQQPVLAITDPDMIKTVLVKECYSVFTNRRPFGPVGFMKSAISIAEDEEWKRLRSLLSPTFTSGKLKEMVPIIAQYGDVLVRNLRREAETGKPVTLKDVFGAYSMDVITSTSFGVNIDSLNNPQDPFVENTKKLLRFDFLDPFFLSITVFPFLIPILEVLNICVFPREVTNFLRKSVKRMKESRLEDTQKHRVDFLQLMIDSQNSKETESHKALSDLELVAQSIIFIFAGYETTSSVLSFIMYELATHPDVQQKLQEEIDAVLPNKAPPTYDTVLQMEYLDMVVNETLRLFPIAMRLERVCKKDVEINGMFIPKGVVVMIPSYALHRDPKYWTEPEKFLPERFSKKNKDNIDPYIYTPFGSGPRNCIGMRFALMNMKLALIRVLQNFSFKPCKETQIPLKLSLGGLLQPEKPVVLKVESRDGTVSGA
Sequence of Cytochrome P450 3A7 (Homo sapiens) (P24462 whole entry, looked up): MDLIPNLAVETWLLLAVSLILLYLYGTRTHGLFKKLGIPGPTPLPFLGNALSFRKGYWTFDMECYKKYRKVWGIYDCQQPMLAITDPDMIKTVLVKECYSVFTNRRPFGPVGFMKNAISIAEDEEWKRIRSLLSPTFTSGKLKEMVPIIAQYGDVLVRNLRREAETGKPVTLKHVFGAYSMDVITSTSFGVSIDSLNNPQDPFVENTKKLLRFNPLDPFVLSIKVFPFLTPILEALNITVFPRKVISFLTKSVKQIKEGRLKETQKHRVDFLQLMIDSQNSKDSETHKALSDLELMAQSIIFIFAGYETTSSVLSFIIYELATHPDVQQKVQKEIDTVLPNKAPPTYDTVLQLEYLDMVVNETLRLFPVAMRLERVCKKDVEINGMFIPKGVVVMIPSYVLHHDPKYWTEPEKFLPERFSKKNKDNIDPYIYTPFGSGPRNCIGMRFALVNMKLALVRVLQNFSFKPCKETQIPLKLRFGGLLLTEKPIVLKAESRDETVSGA
Sequence of Cytochrome P450 2C19 (Homo sapiens) (P33261 whole entry, looked up): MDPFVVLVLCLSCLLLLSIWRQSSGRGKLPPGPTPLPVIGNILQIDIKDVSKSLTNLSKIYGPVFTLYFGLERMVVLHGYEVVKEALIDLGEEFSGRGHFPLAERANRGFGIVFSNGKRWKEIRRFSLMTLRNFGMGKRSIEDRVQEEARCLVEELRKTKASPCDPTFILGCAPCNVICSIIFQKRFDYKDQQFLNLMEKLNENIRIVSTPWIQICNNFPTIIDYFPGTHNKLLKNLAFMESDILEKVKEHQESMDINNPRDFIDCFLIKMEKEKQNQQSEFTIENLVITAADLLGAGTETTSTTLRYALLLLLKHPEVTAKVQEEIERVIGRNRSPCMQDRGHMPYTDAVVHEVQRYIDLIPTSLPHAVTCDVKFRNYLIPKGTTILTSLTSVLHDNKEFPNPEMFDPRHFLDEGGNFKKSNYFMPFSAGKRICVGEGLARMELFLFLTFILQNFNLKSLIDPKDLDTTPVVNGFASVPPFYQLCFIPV

c1ccc2c(c1)ccc1ccccc12
active: [4] 15.4 µM | CYP2C8 (gene 1558) 12.7 µM | CYP2C9 (gene 1559) 6.12 µM | CYP2E1 (gene 1571) 10.1 µM | [5] 7.1 µM | [8] 5.99 µM
not listed: [11] | [12] | [13] | [14]
inactive: all other assays above

C[C@@H]1C[C@H]2[C@@H]3CCC4=CC(=O)C=C[C@]4(C)[C@@]3(F)[C@@H](O)C[C@]2(C)[C@@]1(O)C(=O)COP(=O)(O)O
active: CYP2E1 (gene 1571) 25 µM | [5] 9.66 µM
not listed: [11] | [12] | [13] | [14]
inactive: all other assays above

CCN(CC)CCNc1ccc(CNC=O)c2sc3ccc(OC)cc3c(=O)c12
active: [3] 50 µM | CYP2C9 (gene 1559) 16.8 µM | CYP2E1 (gene 1571) 12.8 µM | CYP4A11 (gene 1579) 26 µM | [5] 50 µM | [7] 76.2 µM | [8] 3.36 µM | CYP3A5 (gene 1577) 50 µM | [9] 25.7 µM | [10] 81.8 µM
inactive: [1] | [2] | [4] | CYP2C8 (gene 1558) | [6]

CC(C)(C)CC(C)(C)c1ccc(O)c(-n2nc3ccccc3n2)c1
active: [2] 31.3 µM | [4] 12.7 µM | CYP2E1 (gene 1571) 58.2 µM | CYP4A11 (gene 1579) 50 µM | [6] 50 µM | [9] 50 µM | [11] 50 µM
not listed: [5] | [12] | [13] | [14]
inactive: all other assays above

CC(=O)NC1(c2cccc(F)c2)CCN(CC[C@@]2(c3ccc(Cl)c(Cl)c3)CN(c3ccccc3)C(=O)CO2)CC1
active: CYP2E1 (gene 1571) 11 µM | CYP4A11 (gene 1579) 13.1 µM | [5] 3.67 µM | [7] 41.5 µM | [8] 4.05 µM | CYP3A5 (gene 1577) 75 µM | [9] 3.17 µM | [10] 65.1 µM
inactive: [1] | [2] | [3] | [4] | CYP2C8 (gene 1558) | CYP2C9 (gene 1559) | [6]

O=[N+]([O-])c1ccc(O)cc1
not listed: [11] | [12] | [13] | [14]
inactive: all other assays above

CCCOc1sc(C(=O)N2CCC(c3cc(CN)ccc3F)CC2)c(C)c1Br
not listed: [13] | [14]
inactive: all other assays above

OC1CCC(C2CCCCC2)CC1 (stereo not given)
not listed: [11] | [13] | [14]
inactive: all other assays above

OCCC(F)(F)C(F)(F)C(F)(F)C(F)(F)C(F)(F)C(F)(F)C(F)(F)C(F)(F)F
not listed: [12] | [13] | [14]
inactive: all other assays above

CC(C)(C)c1cccc(C(C)(C)C)c1O
not listed: CYP4A11 (gene 1579) | [6] | [12]
inactive: all other assays above

CCCCCCCC(=O)O
not listed: [5] | [12]
inactive: all other assays above

NC(=O)N1C(=O)C(C(=O)c2cc(Cl)cs2)c2cc(F)c(Cl)cc21 (stereo not given)
active: [2] 4.16 µM | [3] 19.2 µM | [4] 22.4 µM | CYP2C8 (gene 1558) 50 µM | CYP2C9 (gene 1559) 22.4 µM | CYP2E1 (gene 1571) 13.2 µM | [5] 24.6 µM | [6] 50 µM | [13] 79.3 µM | [8] 24.8 µM | CYP3A5 (gene 1577) 13 µM | [9] 24.1 µM | [10] 19.5 µM
inactive: [1] | [7]

CCCCCCC(=O)O
active: [2] 50 µM
not listed: [11] | [12] | [13]
inactive: all other assays above

CCCCCCCCC(=O)O
not listed: [12]
inactive: all other assays above

CC1=C(/C=C/C(C)=C/C=C/C(C)=C/C(=O)O)C(C)(C)CCC1
inactive: [3] | CYP2C8 (gene 1558) | CYP2C9 (gene 1559) | [13] | CYP3A5 (gene 1577)
active: [1] 12.8 µM | [2] 1.75 µM | [4] 27 µM | CYP2E1 (gene 1571) 20.8 µM | CYP4A11 (gene 1579) 4.34 µM | [6] 28 µM | [7] 0.495 µM | [9] 10.2 µM | [10] 5.61 µM
